The panel holds about 79,000 compounds, 15% with a hit somewhere; the sample as a whole holds those more often. Values without a mark were called inactive. Calls of active or inactive are those of the source. Cut-off read from the data, not from the text of the source: active = growth inhibition above about 70%; inactive = the rest.
What was measured:
[1] = NCI Yeast Anticancer Drug Screen. Data for the rad50 strain (AID 155);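 note: 0% = growth of vehicle-only cultures of the same strain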; conditions: S. cerevisiae rad50 strain growth inhibition, hits give high values
Method in brief: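 Vehicle-treated cultures provide the reference for the growth inhibition reported for compound-exposed, repair-deficient yeast.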

[2] = NCI Yeast Anticancer Drug Screen. Data for the mec2-1 strain (AID 157); conditions: S. cerevisiae mec2-1 strain, hits give high values
Method in brief: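 Test agents were screened against the mec2-1 yeast strain, with defined DNA repair or cell cycle alteration. Growth was scored as inhibition against vehicle-only controls.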

[3] = NCI Yeast Anticancer Drug Screen. Data for the sgs1 mgt1 strain (AID 161);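 note: 0% = growth of cultures given vehicle only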; conditions: S. cerevisiae sgs1 mgt1 strain, hits give high values
Method in brief: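 Inhibition of yeast growth, normalised to vehicle-treated controls, is reported for a strain bearing genetic alterations in DNA damage repair.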

[4] = NCI Yeast Anticancer Drug Screen. Data for the cln2 rad14 strain (AID 165);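 note: 0% = growth equal to vehicle treated cultures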; conditions: S. cerevisiae cln2 rad14 strain, hits give high values
Method in brief: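 Growth of compound-exposed yeast (cln2 rad14 genotype) measured and expressed as inhibition relative to vehicle.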

[5] = NCI Yeast Anticancer Drug Screen. Data for the bub3 strain (AID 167); conditions: S. cerevisiae bub3 mutant strain, hits give high values
Method in brief: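 Mutant yeast screening strain plus compound; vehicle-treated cultures serve as the 0% inhibition reference.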

[6] = NCI Yeast Anticancer Drug Screen. Data for the mlh1 rad18 strain (AID 175); conditions: S. cerevisiae mlh1 rad18 strain growth inhibition, hits give high values
Method in brief: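 In this whole-cell yeast screen, a strain with altered DNA damage repair is challenged with compound, and its growth is measured against matched vehicle-treated controls.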

[7] = at 5.0 µM (retest, dose inferred, filed as 0.5)
[8] = at 50.0 µM (retest, dose inferred, filed as 5.0)

SMILES	growth inhibition [1, 7]	growth inhibition [1, 8]	growth inhibition ([1]; at 50.0 µM)	growth inhibition [2, 7]	growth inhibition [2, 8]	growth inhibition ([2]; at 50.0 µM)	growth inhibition [3, 7]	growth inhibition [3, 8]	growth inhibition ([3]; at 50.0 µM)	growth inhibition [4, 7]	growth inhibition [4, 8]	growth inhibition ([4]; at 50.0 µM)	growth inhibition [5, 7]	growth inhibition [5, 8]	growth inhibition ([5]; at 50.0 µM)	growth inhibition [6, 7]	growth inhibition [6, 8]	growth inhibition ([6]; at 50.0 µM)
CNc1ccc(N=O)cc1	-1%	90% (active)	87.8% (active)	27%	99% (active)	90.8% (active)	5%	57%	89% (active)	19%	81% (active)	74.7% (active)	25%	98% (active)	89.2% (active)	19%	98% (active)	87.6% (active)
NC1NCCC(=O)N1CCc1c[nH]c2ccccc12 (stereo not given)	-18%	99% (active)	65.9%	7%	100% (active)	54.9%	-22%	99% (active)	54.4%	31%	99% (active)	22.3%	-26%	100% (active)	74.5% (active)	-12%	100% (active)	53.6%
Cc1ccc(NC(=O)CCc2nnc(N)n2N)cc1	-2%	-5%	-3.55%	-1%	4%	96.5% (active)	-6%	0%	97.5% (active)	0%	5%	93.2% (active)	4%	7%	95% (active)	-4%	-1%	97.2% (active)
COc1cc2c3c(c4ccc(OC)c(OC)c4c2cc1OC)CN1CCC[C@@H]1C3	11%	95% (active)	92% (active)	8%	99% (active)	93.5% (active)	15%	96% (active)	93% (active)	1%	92% (active)	91.2% (active)				-29%	93% (active)	88.5% (active)
CC(N1CCOCC1)C(O)(c1ccccc1)c1ccccn1 (stereo not given)	3%	10%	-19.4%	-1%	-15%	-35.9%	-4%	-15%	-32.6%	24%	-1%	60.2%				4%	19%	2.75%
Oc1cc(Cl)cc2cc(Cl)cnc12	99% (active)	99% (active)	86.6% (active)	96% (active)	98% (active)	91.2% (active)	98% (active)	98% (active)	84.8% (active)	97% (active)	96% (active)	87.7% (active)	98% (active)	99% (active)	87.8% (active)	98% (active)	99% (active)	82.3% (active)
CCOC(=O)c1ccccc1NC(OCC)C(=O)c1ccccc1 (stereo not given) (tested in a mixture with another compound)	-5%	70% (active)	75% (active)	5%	22%	63.9%	1%	69%	90.8% (active)				-5%	71% (active)	70% (active)	0%	81% (active)	90.7% (active)
O=c1ccc2c(COc3ccc(Cl)cc3Cl)c3ccc(O)cc3oc-2c1	-4%	15%	78.5% (active)	-3%	-1%	45.8%	-2%	12%	73.9% (active)	9%	12%	26.7%				-6%	4%	60.1%
O=C1/C(=C/c2cccc(O)c2)COc2ccccc21	21%	95% (active)	93.8% (active)	34%	98% (active)	96.1% (active)	63%	98% (active)	96.2% (active)				58%	95% (active)	95.8% (active)	77% (active)	97% (active)	96.8% (active)
COc1cc2c(c(-c3cn(C)c4ccccc34)c1OC)OCO2	4%	24%	36.2%	0%	54%	15.3%	4%	59%	86% (active)	-1%	1%	-30.6%				0%	35%	41.9%
O=C(CC1Sc2ccccc2NC1=O)Nc1ccc([N+](=O)[O-])cc1[N+](=O)[O-] (stereo not given)	30%	81% (active)	88% (active)	25%	89% (active)	93.3% (active)	51%	98% (active)	81.8% (active)	34%	62%	28.9%				51%	96% (active)	86.9% (active)
CC(=O)Oc1ccc2c(c1)CCC1C2CCC2(C)C1CCC21CO1 (stereo not given)	-4%	60%	89.7% (active)	-6%	18%	28.6%	-3%	54%	73.4% (active)	1%	11%	52.2%				-6%	29%	66.7%
CC(=O)Nc1ccc(N=C2c3ccccc3-c3ccc(NC(C)=O)cc32)cc1	2%	64%	98.4% (active)	0%	52%	77.3% (active)	-2%	57%	98.5% (active)	3%	28%	43.4%	-1%	53%	87.8% (active)	-5%	59%	98.2% (active)
O=C1c2ccccc2C(=O)c2c(Nc3cc4c5c(ccc6c7ccc8c9c(cc(Nc%10cccc%11c%10C(=O)c%10ccccc%10C%11=O)c(c3c56)c97)-c3ccccc3C8=O)C(=O)c3ccccc3-4)cccc21	1%	15%	16.9%	-5%	-3%	44%	2%	-3%	-1.9%	-6%	4%	40.8%	-11%	6%	3.1%	-13%	-4%	-4.35%
CC1CCN(CC(=O)N2c3ccccc3Sc3cc4ccccc4cc32)CC1	4%	15%	10.2%	4%	-20%	13.6%	-15%	12%	-14.6%				-4%	7%	-3.9%	-4%	8%	-2.5%
CCC(=O)C(CC)(c1ccc(OC(C)=O)cc1)c1ccc(OC(C)=O)cc1	13%	82% (active)	-20.3%	24%	73% (active)	-1.2%	9%	75% (active)	53.1%	9%	33%	14.7%	9%	59%	35.1%	21%	93% (active)	-1.85%
O=C(c1ccc(O)c(Br)c1)c1cc(Br)ccc1O	66%	98% (active)	95.7% (active)	77% (active)	98% (active)	96.9% (active)	73% (active)	98% (active)	97.8% (active)	86% (active)	99% (active)	95.3% (active)	85% (active)	97% (active)	96% (active)	78% (active)	98% (active)	95.9% (active)
CSC(=S)N/N=C(/C)CC(C)C	25%	94% (active)	57.1%	14%	94% (active)	93% (active)	10%	92% (active)	45.8%	-5%	88% (active)	66.8%	24%	95% (active)	95.8% (active)	16%	95% (active)	54%
CCC1=C(c2ccc(OC(C)=O)cc2)Cc2cc(OC(C)=O)ccc21	-14%	64%	-4.5%	-13%	67%	-9%	-3%	72% (active)	5.55%				-3%	83% (active)	26%	-13%	84% (active)	4.55%
CCc1cccc(C)c1NC(=O)C1=C(C)NC(C)=C(C(=O)Nc2c(C)cccc2CC)C1c1ccc2c(c1)OCO2	32%	32%	91.2% (active)	27%	27%	89.3% (active)	33%	33%	89.6% (active)	20%	20%	84.2% (active)				37%	37%	87.2% (active)
COc1ccc(C23OCCN2C(=O)c2ccccc23)cc1 (stereo not given)	4%	-3%	97% (active)	-15%	-6%	97.1% (active)	-4%	2%	97.5% (active)	-4%	-2%	92.7% (active)	-31%	-2%	96.3% (active)	-10%	-2%	97.9% (active)
CCCCCCCCCCNC(=O)CBr	2%	99% (active)	83.7% (active)	-2%	100% (active)	64.8%	-3%	99% (active)	-1.3%	5%	100% (active)	18.9%	14%	99% (active)	97.8% (active)	6%	99% (active)	94% (active)
Cn1cnc2[nH]c(Cl)nc(=S)c21	-1%	2%	1.05%	3%	0%	-8.25%	-1%	0%	-0.65%	-6%	0%	81.1% (active)				-2%	0%	15.6%
CCN(CC)CC(O)c1ccnc2c(O)cccc12 (stereo not given)	3%	40%	80.2% (active)	4%	40%	20.6%	-2%	33%	71.7% (active)		32%	11.9%	-6%	42%	0.1%	1%	20%	51.9%
Clc1cccc(C2SCc3nc4ccccc4n32)c1Cl (stereo not given)	-2%	97% (active)	98.6% (active)	-3%	98% (active)	98.4% (active)	2%	98% (active)	97.5% (active)				1%	98% (active)	98.5% (active)	-4%	98% (active)	97.1% (active)
N#CS/C(C(Cl)=C(Cl)Cl)=C(/Cl)[N+](=O)[O-]	99% (active)	100% (active)	88.8% (active)	99% (active)	100% (active)	92% (active)	99% (active)	99% (active)	85.9% (active)				99% (active)	100% (active)	90% (active)	99% (active)	99% (active)	84% (active)
Cc1cccc2c1Oc1ccccc1C2N1C(=O)/C(=C/c2ccccc2Cl)SC1=S (stereo not given)	99% (active)	74% (active)	60.1%	99% (active)	48%	29.1%	100% (active)	29%	38.4%	96% (active)	1%	16.4%				99% (active)	72% (active)	64.2%
COc1ccc(Cc2c(-c3ccc(C)cc3)n[nH]c(=O)c2C2C(=O)N(c3ccccc3)N=C2c2ccccc2)cc1 (stereo not given)	98% (active)	95% (active)	97% (active)	99% (active)	96% (active)	95.3% (active)	97% (active)	97% (active)	98.2% (active)	98% (active)	97% (active)	96% (active)				47%	94% (active)	96% (active)

— PubChem BioAssay (NCI)
